High-throughput results as filed in PubChem.
Hits are enriched below; roughly 4.8% of the tested compounds scored in any of these assays.
hcDAF12 agonist = H. contortus DAF-12 nuclear receptor activators, primary screen, cell-based, luminescence, HEK293, lit1-tk-luc reporter | 370,000 tested, 1.4% active | activation, % at 6.8 µM | HEK293 hcDAF-12 lit1-tk-luc reporter; 0% DMSO, 100% Δ7-dafachronic acid;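 active = activation above the mean of all tested compounds plus 3 SD, cut at about 5.5% in these data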;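 also: 100% = response to 3 µM Δ7-dafachronic acid high control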
SMARCA2 activ = SMARCA2 (BRM) function activators, primary screen, cell-based, luminescence, high throughput; MG213 cells, MMTV-luciferase reporter, dexamethasone, overnight; 370,000 tested, 1% active; activation, % at 9.1 µM; in the data active = activation above about 7.8%;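 also: 0% = vehicle wells and 100% = reference activator wells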
DAX1 inh-1 = DAX1 (NR0B1) inhibitors, primary screen, cell-based, HEK293, Gal4-DAX1, luciferase luminescence; Nuclear receptor subfamily 0 group B member 1 (Homo sapiens), P51843; 340,000 tested, 0.99% active; inhibition, % at 6.75 µM; HEK293 Gal4-DAX1 luciferase reporter; AID 504766, 2011;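 active = inhibition above the mean over all tested compounds plus 3 SD, cut at about 4.2% in these data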;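 also: 0% = DAX1-transfected cells with DMSO and 100% = empty-vector control cells with DMSO; inhibition shows as a rise in luminescence from relieved DAX1 repression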
Target sequence (P51843 207-470 limits assumed): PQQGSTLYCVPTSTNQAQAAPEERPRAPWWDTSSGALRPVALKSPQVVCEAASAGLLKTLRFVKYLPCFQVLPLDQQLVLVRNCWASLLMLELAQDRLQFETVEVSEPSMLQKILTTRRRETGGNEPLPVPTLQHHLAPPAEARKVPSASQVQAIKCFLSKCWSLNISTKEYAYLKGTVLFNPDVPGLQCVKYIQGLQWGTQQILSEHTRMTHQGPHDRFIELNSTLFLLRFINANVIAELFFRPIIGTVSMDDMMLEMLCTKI
ssDAF-12 act = S. stercoralis DAF-12 nuclear receptor activators, primary screen, cell-based, luminescence, HEK293, GRIP1 co-expression, lit1-tk-luc; HEK293 ssDAF-12/GRIP1 lit1-tk-luc reporter; % of 3 µM dafachronic acid response; activation, % at 6.8 µM; 370,000 tested, 1% active; AID 652126, 2013;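 active = activation above the mean over all tested compounds plus 3 SD, cut at about 0.9% in these data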;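 also: 0% = DMSO-only wells and 100% = 3 µM delta7-dafachronic acid wells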
hgDAF-12 ag = H. glycines DAF-12 receptor agonists, primary screen, cell-based, luminescence, HEK293, GAL4 fusion, UAS-luciferase; Nuclear hormone receptor DAF-12 (Heterodera glycines), GAL4 fusion; HEK293 GAL4-hgDAF12 UAS-luciferase reporter, agonist luminescence; normalized to butyrate control; activation, % at 6.8 µM; 370,000 tested, 1.8% active;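 active = activation above a cutoff set at the mean of all screened compounds plus 3 SD, cut at about 10% in these data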;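 also: 0% = DMSO wells and 100% = sodium butyrate wells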
DAX1 inh-2 = DAX1 (NR0B1) inhibitors on StAR promoter, primary screen, cell-based, luminescence, SF-1 (NR5A1), full-length DAX-1 | HEK293T StAR-luciferase reporter, SF-1/DAX-1 repression relief | inhibition, % at 6.8 µM | 370,000 tested, 1.1% active | AID 652010, 2013;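 active = inhibition above the mean over all tested compounds plus 3 SD, cut at about 3.6% in these data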;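 also: 0% = DAX-1 cells with DMSO and 100% = cells lacking DAX-1 with DMSO; higher inhibition means more luminescence from relief of DAX-1 repression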
An asterisk follows results filed as active.

Results for CCc1ccc(NC2=CC(=O)C(=O)c3ccccc32)cc1 ?
hcDAF12 agonist: 1; SMARCA2 activ: 3; DAX1 inh-1: -1; ssDAF-12 act: 0; hgDAF-12 ag: 6; DAX1 inh-2: -1

Results for Cc1cccc(C(=O)OCC(=O)c2ccc3c(c2)OCO3)c1O ?
hcDAF12 agonist: 3; SMARCA2 activ: 5; DAX1 inh-1: 2; ssDAF-12 act: 0; hgDAF-12 ag: 9; DAX1 inh-2: 3.9*

How did CC(C)c1ccc(NC(=S)N2CCCC2)cc1 do in these assays?
hcDAF12 agonist: 5; SMARCA2 activ: 4; DAX1 inh-1: 2; ssDAF-12 act: 0; hgDAF-12 ag: 6; DAX1 inh-2: 3.9*

Results for O=C(CCCN1C(=O)c2ccccc2C1=O)Nc1ccc(Br)cn1 ?
hcDAF12 agonist: -1; SMARCA2 activ: 0; DAX1 inh-1: 0; ssDAF-12 act: -1; hgDAF-12 ag: 0; DAX1 inh-2: -1

How did COc1ccccc1NC(=O)/C=C\c1ccco1 do in these assays?
hcDAF12 agonist: 5.6*; SMARCA2 activ: 3; DAX1 inh-1: 1; ssDAF-12 act: 0; hgDAF-12 ag: 3; DAX1 inh-2: 0

How did C[C@H]1CNC(=O)c2c(C(=O)N(C)Cc3ccccc3)ncn21 do in these assays?
hcDAF12 agonist: 0; SMARCA2 activ: -5; ssDAF-12 act: -1; hgDAF-12 ag: -1; DAX1 inh-2: 0

Results for O=C(Nc1ccc2ccccc2c1)c1ccc2[nH]c(=O)c(=O)[nH]c2c1 ?
hcDAF12 agonist: 6.1*; SMARCA2 activ: 3; DAX1 inh-1: 1; ssDAF-12 act: 0; hgDAF-12 ag: 2; DAX1 inh-2: 1

Results for O=C(/C=C/c1ccco1)Nc1ccccn1 ?
hcDAF12 agonist: 4; SMARCA2 activ: 0; DAX1 inh-1: -1; ssDAF-12 act: 0; hgDAF-12 ag: 13*; DAX1 inh-2: 1

What do the screens show for `Cc1ccc(S(=O)(=O)NCC(=O)Nc2ccc3c(c2)OCO3)cc1`?
hcDAF12 agonist: -1; SMARCA2 activ: 0; DAX1 inh-1: -1; ssDAF-12 act: -1; hgDAF-12 ag: 0; DAX1 inh-2: 0

Results for O=C1NC(c2cccc3ccccc23)Nc2ccc(Cl)cc21 (centres undefined) ?
hcDAF12 agonist: 3; SMARCA2 activ: -5; DAX1 inh-1: -2; ssDAF-12 act: -1; hgDAF-12 ag: -5; DAX1 inh-2: -1

What do the screens show for `CN(C)S(=O)(=O)c1cccc(NC(=O)c2cncc(Br)c2)c1`?
hcDAF12 agonist: 0; SMARCA2 activ: 1; DAX1 inh-1: 2; ssDAF-12 act: -2; hgDAF-12 ag: 1; DAX1 inh-2: 0

Results for Cc1cccc(C(=O)Nc2sc3c(c2C(=O)O)CCC3)c1 ?
hcDAF12 agonist: 0; SMARCA2 activ: -1; DAX1 inh-1: -1; ssDAF-12 act: -1; hgDAF-12 ag: -5; DAX1 inh-2: -1

What do the screens show for `O=C(COC(=O)c1cccnc1Cl)NCCCc1ccccc1`?
hcDAF12 agonist: -1; SMARCA2 activ: -2; DAX1 inh-1: 1; ssDAF-12 act: 0; hgDAF-12 ag: 1; DAX1 inh-2: 0

Results for O=C(O)CC1(c2ccccc2)C(=O)c2ccccc2C1=O ?
hcDAF12 agonist: -1; SMARCA2 activ: 2; DAX1 inh-1: 0; ssDAF-12 act: -1; hgDAF-12 ag: -1; DAX1 inh-2: 0

What do the screens show for `Oc1[nH]c2ccccc2c1N=Nc1ccc(F)cc1`?
hcDAF12 agonist: 4; SMARCA2 activ: 5; DAX1 inh-1: 2; ssDAF-12 act: 1; hgDAF-12 ag: 12*; DAX1 inh-2: 2

What do the screens show for `C/C(CC(=O)Nc1ccc(Br)cc1)=N\NC(=O)c1cccc(O)c1`?
hcDAF12 agonist: 0; SMARCA2 activ: 0; DAX1 inh-1: 5.7*; ssDAF-12 act: -1; hgDAF-12 ag: 0; DAX1 inh-2: 1

What do the screens show for `c1ccc(-c2nc3ccccc3c3nc4ccccc4n23)cc1`?
hcDAF12 agonist: -3; SMARCA2 activ: 5; DAX1 inh-1: 1; ssDAF-12 act: -2; hgDAF-12 ag: -2; DAX1 inh-2: 0

How did Cc1cccn2c(=O)c(/C=C(\C#N)S(=O)(=O)c3ccccc3)c(Oc3ccc(Cl)cc3)nc12 do in these assays?
hcDAF12 agonist: -1; SMARCA2 activ: 6; DAX1 inh-1: 0; ssDAF-12 act: -1; hgDAF-12 ag: 1; DAX1 inh-2: 0

What do the screens show for `CCN(CC)c1ccc([C@H]2[C@@H]3CCCC[C@]3(O)CCN2CC(=O)NCc2ccco2)cc1`?
hcDAF12 agonist: -2; SMARCA2 activ: -2; DAX1 inh-1: 4.7*; ssDAF-12 act: -1; hgDAF-12 ag: 0; DAX1 inh-2: 0

What do the screens show for `COc1ccc(C(=O)/C=C/c2cn(CC(O)CN3CCN(C)CC3)c3ccccc23)cc1OC` (centres undefined)?
hcDAF12 agonist: -1; SMARCA2 activ: 7; DAX1 inh-1: 5.0*; ssDAF-12 act: -1; hgDAF-12 ag: -2; DAX1 inh-2: -1

What do the screens show for `CN(C(=O)c1ccncc1)c1nnc(-c2cnccn2)s1`?
hcDAF12 agonist: -2; SMARCA2 activ: 0; DAX1 inh-1: 1; ssDAF-12 act: -1; hgDAF-12 ag: 2; DAX1 inh-2: 0

How did C[C@@H]1CN(C(=O)c2cc(COc3cccc(C(F)(F)F)c3)on2)C[C@H](C)O1 do in these assays?
hcDAF12 agonist: 3; SMARCA2 activ: 6; DAX1 inh-1: 2; ssDAF-12 act: -1; hgDAF-12 ag: 11*; DAX1 inh-2: 3

Results for Cc1ccc(NC(=O)CCSc2ccccn2)cc1 ?
hcDAF12 agonist: 2; SMARCA2 activ: 0; DAX1 inh-1: 4.2*; ssDAF-12 act: 0; hgDAF-12 ag: 11*; DAX1 inh-2: 4.4*

Results for C/C(=N\NC(=O)c1cc(Br)ccc1O)c1cccs1 ?
hcDAF12 agonist: 3; SMARCA2 activ: 3; DAX1 inh-1: 2; ssDAF-12 act: -1; hgDAF-12 ag: 7; DAX1 inh-2: 2
